# Test results from paper PMC11574364.
# Key:
# Assay in all cases: protein domain microarray probed with biotinylated miRNA; Domain array: 20 mM Tris-HCl pH 7.4, 200 mM KCl, 0.2 mM EDTA, 0.05% NP40, 2 ug/ul heparin, overnight 4 C. ORF array: PBS pH 7.0 with RNase inhibitor, 100 ng RNA; high values mean tight binding
# Details in all cases: ssRNA
# ADARB2(2) = molecular target: T1, ADARB2(2) (Homo sapiens, UniProt Q9NS39)
# T1 sequence: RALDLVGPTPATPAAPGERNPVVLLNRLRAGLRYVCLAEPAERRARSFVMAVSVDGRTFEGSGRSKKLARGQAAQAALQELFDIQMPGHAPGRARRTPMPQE
# FBP3(1-4) = FBP3(1-4) (Homo sapiens, UniProt Q96I24)
# IGF2BP3(3-4) = IGF2BP3(3-4) (Homo sapiens, UniProt O00425)
# DGCR8 = molecular target: T2, DGCR8 (Homo sapiens, UniProt Q8WYQ5)
# T2 sequence: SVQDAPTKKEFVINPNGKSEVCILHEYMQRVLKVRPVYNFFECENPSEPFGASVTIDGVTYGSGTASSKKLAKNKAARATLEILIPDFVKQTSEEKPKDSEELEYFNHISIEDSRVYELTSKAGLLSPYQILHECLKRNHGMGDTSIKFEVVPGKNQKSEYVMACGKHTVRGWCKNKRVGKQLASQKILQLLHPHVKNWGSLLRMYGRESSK
# QKI = molecular target: T3, QKI (Homo sapiens, UniProt Q96PU8)
# T3 sequence: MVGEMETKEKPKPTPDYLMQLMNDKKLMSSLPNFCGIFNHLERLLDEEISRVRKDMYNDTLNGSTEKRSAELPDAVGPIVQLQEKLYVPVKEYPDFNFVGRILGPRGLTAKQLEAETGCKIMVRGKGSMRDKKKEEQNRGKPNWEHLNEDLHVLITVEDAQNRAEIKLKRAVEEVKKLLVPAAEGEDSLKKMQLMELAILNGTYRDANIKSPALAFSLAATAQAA
# IGF2BP3(3-4), sequence (O00425 387-579): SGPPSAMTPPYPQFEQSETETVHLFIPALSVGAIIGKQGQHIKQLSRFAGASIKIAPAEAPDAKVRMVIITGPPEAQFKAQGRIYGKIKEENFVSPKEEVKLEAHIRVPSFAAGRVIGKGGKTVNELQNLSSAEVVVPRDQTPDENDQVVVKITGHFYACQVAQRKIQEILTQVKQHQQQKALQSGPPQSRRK
# FBP3(1-4), sequence (Q96I24 57-441): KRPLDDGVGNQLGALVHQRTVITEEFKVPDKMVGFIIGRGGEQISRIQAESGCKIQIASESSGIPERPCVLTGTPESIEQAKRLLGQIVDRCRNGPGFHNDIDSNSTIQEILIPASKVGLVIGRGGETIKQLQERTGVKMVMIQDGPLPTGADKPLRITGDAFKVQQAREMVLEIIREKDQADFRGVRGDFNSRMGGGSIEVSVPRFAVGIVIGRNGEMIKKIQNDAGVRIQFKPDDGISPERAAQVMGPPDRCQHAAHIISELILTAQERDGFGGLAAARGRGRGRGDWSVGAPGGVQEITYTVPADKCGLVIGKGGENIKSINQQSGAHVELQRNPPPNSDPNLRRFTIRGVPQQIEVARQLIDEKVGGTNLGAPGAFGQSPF
Sequence,binding signal (ADARB2(2)) [fluorescence intensity],binding signal (FBP3(1-4)) [fluorescence intensity],binding signal (IGF2BP3(3-4)) [fluorescence intensity],binding signal (DGCR8) [fluorescence intensity],binding signal (QKI) [fluorescence intensity]
CAGUGCAAUGAUGAAAGGGCAU,32.5 ± 3.78,52.55 ± 0.495,53.6 ± 2.39,102 ± 2.74,37.7 ± 8.53
UGAGGUAGUAGGUUGUGUGGUU,85.94 ± 0.24,107 ± 3.19,169 ± 5.85,212.8 ± 0.537,66.4 ± 1.27
UGAGGUAGUAGGUUGUAUGGUU,59.45 ± 0.594,77.1 ± 5.85,96.125 ± 0.0778,110 ± 8.32,33.2 ± 5.98
UGAGGUAGUAGGUUGUAUAGUU,,38 ± 4.14,29.1 ± 0.552,38.6 ± 3.32,20.4 ± 2.35
AGAGGUAGUAGGUUGCAUAGUU,23.8 ± 11.5,63.6 ± 6.09,64.5 ± 3.37,130 ± 1.15,33.1 ± 1.25
